Laboratory results reported in PubChem BioAssay (NCATS).
Results filed as inconclusive are left out. Active and inactive are the calls of the source. The call rests on the fitted dose curve; in most records, active means well fitted inhibition curve with a large enough effect; inconclusive means small, poorly fitted or top-dose-only effect; inactive means flat fitted curve, though single readings scatter.

How the values were obtained:
Test in all cases: qHTS profiling for inhibitors of Plasmodium falciparum proliferation (AID 504749); further: nearly all actives have a fitted effect of over 60% in size
Conditions in all cases: P. falciparum in erythrocytes, SYBR Green DNA, 72 h; series mostly up to 28.7 µM
CP262 = system: CP262
How it was run: (§1)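 Three-day growth assay of blood-stage parasites in erythrocytes (0.3% parasitemia, 2.5% hematocrit) at 37 C, 5% CO2, quantified by SYBR Green DNA staining after overnight detergent lysis.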

CP265 = system: CP265
How it was run: as §1

CP266 = system: CP266
How it was run: as §1

CP268 = system: CP268
How it was run: as §1

CP269 = system: CP269
How it was run: as §1

CP286 = system: CP286
How it was run: as §1

CP291 = system: CP291
How it was run: as §1

CP297 = system: CP297
How it was run: as §1

CP305 = system: CP305
How it was run: as §1

CP315 = system: CP315
How it was run: as §1

CP325 = system: CP325
How it was run: as §1

CP329 = system: CP329
How it was run: as §1

CP335 = system: CP335
How it was run: as §1

DFO2036 = system: DFO2036
How it was run: as §1

DIV14 = system: DIV14
How it was run: as §1

DIV17 = system: DIV17
How it was run: as §1

DIV30 = system: DIV30
How it was run: as §1

Dd2 = system: Dd2
How it was run: as §1

ECU = system: ECU
How it was run: as §1

FAB9 = system: FAB9
How it was run: as §1

GB4 = system: GB4
How it was run: as §1

HB3 = system: HB3
How it was run: as §1

ICS = system: ICS
How it was run: as §1

JCK = system: JCK
How it was run: as §1

N140 = system: N140
How it was run: as §1

P93_24 = system: P93_24
How it was run: as §1

P94_40 = system: P94_40
How it was run: as §1

PAD = system: PAD
How it was run: as §1

PC15 = system: PC15
How it was run: as §1

PC26 = system: PC26
How it was run: as §1

PC49 = system: PC49
How it was run: as §1

SC27B = system: SC27B
How it was run: as §1

TAB109 = system: TAB109
How it was run: as §1

TAB113 = system: TAB113
How it was run: as §1

TAB165 = system: TAB165
How it was run: as §1

Measured: Potency

CN1[C@@H]2CC(OC(=O)[C@@H](CO)c3ccccc3)C[C@@H]1[C@H]1O[C@H]12 (stereo not given in full)
inactive: all assays above
